For this assay, the target named is Concanavalin-A (Canavalia ensiformis) (UniProt P02866). The experiment in a line: ConA small-molecule binders, primary screen, artefact control for SMM control protein annotation, biochemical, small-molecule microarray, Alexa647 label, 635 nm (AID 1127).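 Note: z combines 667 nm emission intensity with signal-to-noise across three replicate slides.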 Conditions: ConA-A647 binding fluorescence, higher = more signal.
Concanavalin-A (Canavalia ensiformis), sequence (P02866 whole entry, looked up): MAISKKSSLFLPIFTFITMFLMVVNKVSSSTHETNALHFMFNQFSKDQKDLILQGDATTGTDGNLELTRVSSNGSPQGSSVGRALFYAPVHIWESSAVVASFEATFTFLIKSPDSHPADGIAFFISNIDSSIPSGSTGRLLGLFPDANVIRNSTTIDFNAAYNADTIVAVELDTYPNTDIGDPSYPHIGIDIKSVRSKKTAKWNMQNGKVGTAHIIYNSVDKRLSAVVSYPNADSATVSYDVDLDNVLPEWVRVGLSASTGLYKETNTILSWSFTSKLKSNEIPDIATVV
In turn, `[N-]=[N+]=Nc1ccccc1[C@H]1OC(c2ccc(OCCCO)cc2)=N[C@@]1(CCS(=O)(=O)c1ccccc1)C(=O)N1CCCCC1` came in with a composite z-score of 1.19.
`CN(C)CCCNC(=O)[C@@H]1c2ccccc2C(=O)N(CC23CC4CC(CC(C4)C2)C3)[C@H]1c1ccc(CO)cc1` displayed a composite z-score of 1.18.
The compound `COC(=O)[C@]1(CCS(=O)(=O)c2ccccc2)N=C(c2ccc(OCCCO)cc2)O[C@@H]1c1ccccc1CN=[N+]=[N-]` registered a composite z-score of 0.848.
`O=C(NC1CC1)[C@@H]1c2ccccc2C(=O)N(Cc2ccccc2)[C@H]1c1ccc(CO)cc1`: the composite z-score turned out to be 0.38.
The same measure for `COC(=O)C1(Cc2ccccc2)C=C2C(=C(c3ccccc3)C(=O)C2C)CN1` (stereo unspecified): -1.56; for `NC(N)=NCc1cn(CCc2c[nH]c3ccccc23)nn1`: 0.948.
The same measure for `CC(=O)n1cc(C(O)C2C=CC3C(=O)N(c4ccccc4)C(=O)C3N2Nc2ccccc2)c2ccccc21` (stereo unspecified): 0.183.
The same measure for `CC(C)C(O)C1C=CC2C(=O)N(C)C(=O)C2N1N(c1ccccc1)c1ccccc1` (stereo unspecified): -0.847; for `C=C(CCCC)/C(=C/C[C@@H](OC(C)=O)c1ccc(CO)o1)c1cc(C(=O)OC)ccc1OC`: 0.851.
In turn, `COCCOC(=O)N1C(=O)[C@@]2(c3cc(C#Cc4ccc(OC)cc4)ccc31)[C@H](C(=O)N1CCCCCCC1)[C@H]1C(=O)O[C@H](c3ccccc3)[C@H](c3ccccc3)N1[C@@H]2c1ccc(O)cc1` gave a composite z-score of 0.692.
In the case of `C#CCNC(=O)[C@H](Cc1ccccc1)NC(=O)[C@@H](N=[N+]=[N-])C(C)C`, the composite z-score is 0.584.
As for `COc1c(C)cc(-c2cc3c(c(-c4ccccc4)n2)[Si](C(C)C)(C(C)C)OC3)cc1C`, the composite z-score is 0.134.
For `CN(C)CCCCNC(=O)[C@H]1C[C@H]2C(=O)N[C@@H](CCCCN(C)C)C(=O)N2[C@H]1c1cccc(OCCO)c1` the value was 1.14.
The same measure for `COC(=O)C1(Cc2ccccc2)C=C2C(=C(C(C)C)C(=O)C2C)CN1` (stereo unspecified): -1.83; for `[N-]=[N+]=NCc1ccccc1C[C@@]1(C(N)=O)N=C(c2ccc(OCCCO)cc2)O[C@@H]1c1ccccc1CN=[N+]=[N-]`: 0.792; for `C=CCNC(=O)[C@@H]1[C@H]2C(=O)O[C@H](c3ccccc3)[C@H](c3ccccc3)N2[C@H](c2ccccc2OCCO)[C@@]12C(=O)N(C(=O)OCCOC)c1ccc(C#CC3=CCCCC3)cc12`: 1.12.
`[N-]=[N+]=NCc1ccccc1C[C@@]1(C(=O)NCCN2CCOCC2)N=C(c2ccc(OCCCO)cc2)O[C@@H]1c1ccccc1N=[N+]=[N-]` gave a composite z-score of 1.09.
The compound `O=C1OCC=C[C@H]2OC34C=CCN(c5ccc(Cl)cc5)C(=O)[C@H]3N(CCCCCO)C(=O)[C@@H]4[C@@H]12` (stereo partly specified) registered a composite z-score of -0.893.
For `CN(C)C(=O)[C@]1(CCC(=O)OC(C)(C)C)N=C(c2ccc(OCCCO)cc2)O[C@@H]1c1ccccc1` the value was 0.34; for `CCCNC(=O)[C@@]1(c2ccc([N+](=O)[O-])cc2)CC(=O)N(C2CCCCC2)[C@@H]1c1ccc(CO)cc1I`, 1.07; for `COC(=O)C[C@H]1O[C@]2(C(=O)N(C)c3ccccc32)[C@@H](C)[C@@H]1[Si](C)(C)c1ccc(C)cc1`, 0.379.
For `COCCOC(=O)N1C(=O)[C@@]2(c3cc(C#CC4(O)CCCCCC4)ccc31)[C@H](c1ccccc1OCCO)N1[C@H](c3ccccc3)[C@H](c3ccccc3)OC(=O)[C@H]1[C@@H]2C(N)=O` the value was 1.15.
In turn, `CO[C@H]1O[C@H](CO)[C@@H](OC(=O)c2ccc(Br)cc2)[C@@H]2OC(=O)[C@@H](Cc3ccc4ccccc4c3)C/C=C/C[C@H](Cc3ccc4ccccc4c3)C(=O)O[C@@H]12` returned a composite z-score of 0.275.
For `COCCCNC(=O)[C@]1(Cc2ccccc2N=[N+]=[N-])N=C(c2ccc(OCCCO)cc2)O[C@@H]1c1ccccc1N=[N+]=[N-]` the value was 1.09; for `C=CCOC(=O)[C@H]1[C@@H]2C(=O)O[C@@H](c3ccccc3)[C@@H](c3ccccc3)N2[C@@H](c2ccc(OCCOC(=O)[C@H]3C[C@H]4C(=O)N[C@@H](CCCC[N+](C)(C)C)C(=O)N4[C@H]3c3cccc(OCCO)c3)cc2)[C@]12C(=O)Nc1ccc(I)cc12`, 1.13.
For `COc1ccc(NN2C(C(O)c3ccco3)C=CC3C(=O)N(C4CCCCC4)C(=O)C32)cc1` (stereo unspecified) the value was 1; for `O=C1NC(=O)C2C1C=CC(C(O)c1ccc(Br)cc1)N2Nc1ccccn1` (stereo unspecified), 0.48; for `C[C@]1(C(=O)O)c2ccccc2C(=O)N(Cc2ccccc2)[C@H]1c1ccc(CO)cc1`, -1.34.
For `COCCOC(=O)N1C(=O)[C@@]2(c3cc(C#CC4(O)CCCCCC4)ccc31)[C@H](C(N)=O)[C@H]1C(=O)O[C@H](c3ccccc3)[C@H](c3ccccc3)N1[C@@H]2c1ccc(O)cc1` the value was 0.866.
For `CCN(CC)c1ccc(N2CC=CC34O[C@@H]5/C=C\CCC(C)OC(=O)C5[C@H]3C(=O)N(CCO)[C@@H]4C2=O)cc1` (stereo partly specified), the composite z-score is -0.242.
For `CCOC(=O)C[C@H]1[C@H](OC(=O)c2ccccc2-c2ccccc2)[C@@H](NC(=O)CC(C)C)c2cc(OCCCO)ccc2N1C(=O)c1ccc2ccccc2n1` the value was 0.629; for `O=C1O[C@@H](c2ccccc2)[C@@H](c2ccccc2)N2[C@@H](c3ccccc3OCCO)[C@]3(C(=O)Nc4ccc(C#CC5=CCCCC5)cc43)[C@@H](C(=O)NC[C@H](O)c3ccccc3)[C@H]12`, 1.04; for `C=CCOC(=O)[C@@H]1[C@H]2C(=O)O[C@H](c3ccccc3)[C@H](c3ccccc3)N2[C@H](c2ccc(OCCOC(=O)[C@H]3C[C@H]4C(=O)N[C@@H](CC(C)C)C(=O)N4[C@H]3c3ccc(O)cc3)cc2)[C@@]12C(=O)Nc1ccc(I)cc12`, 1.22.
For `NCCCCCCNC(=O)[C@H]1C[C@H]2C(=O)N[C@@H](Cc3ccccc3)C(=O)N2[C@H]1c1ccc(O)cc1` the value was 1.2; for `O=C1OCC=C[C@H]2OC34C=CCN(Cn5nnc6ccccc65)C(=O)[C@H]3N(CCCCCCO)C(=O)[C@@H]4[C@@H]12` (stereo partly specified), -1.01; for `COc1ccc([Si](C)(C)[C@H]2[C@H](CCn3cc([C@H](O)c4ccccc4)nn3)O[C@@]3(C(=O)N(Cc4ccc(N5CCC5=O)cc4)c4ccccc43)[C@@H]2C)cc1`, 0.672.

Source of the values: PubChem BioAssay.
